# Screening results from PubChem BioAssay.
# Rows were chosen to be rich in hits. Some 6.9% of all compounds tested hit in one or more screens of this group.
# Giardia killer: Giardia lamblia killing. hit rate 0.15% among 340,000. Giardia lamblia trophozoite viability. activity change, % at 7.66 µM, hits read low; in the data active = activity change below about -80%; inconclusive = between about -30% and that limit;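 also: parasites exposed to compound for two days anaerobically before the ATP read; % is scaled to controls: 0 for no effect and ±100 for the full control effect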
#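 Viability, read as ATP luminescence: trophozoites at 100 cells/well, compound added, 48 hrs anaerobic at 37 deg C, then 15-30 min room-temperature development before reading.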
# MCF10A rerep: inducers of DNA re-replication in MCF 10A breast cells; AID 624296; hit rate 2.9% among 350,000; MCF 10A DNA re-replication, Hoechst nuclear intensity, 48 h; Potency, µM (doses to about 46.1 µM), for inactives: at the highest dose activity, positive = re-replication, most hits filed as activators; also: potency is read from the fitted curve at half-maximal effect; % of control where 0% means no effect; nearly all actives have a fitted effect of over 50% in size
# KB-V1 cytotox: KB-V1 MDR subline cytotoxicity. KB-V1 MDR cells viability, CellTiter-Glo, 72 h. Potency, µM (highest dose often 46.1 µM), usual class: cytotoxic. hit rate 3.4% among 400,000. AID 1347076; also: potency is read from the fitted curve at half-maximal effect; % is scaled to controls: 0 for no effect and ±100 for the full control effect; nearly all actives have a fitted effect of over 60% in size
#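 Cytotoxicity toward P-gp-expressing KB-V1 cells was determined as loss of CellTiter-Glo luminescence after 72 h at 37 degrees C. Compounds were tested in quantitative HTS format across a concentration range, with curves fitted to normalized data.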
# SW480 rerep: inducers of DNA re-replication in SW480 colon cancer cells. SW480 DNA re-replication, Hoechst DNA content imaging, 48 h. Potency, µM (doses to about 46.1 µM), inactives show top-dose re-replication activation, most hits filed as activators. hit rate 1.8% among 340,000; also: potency is read from the fitted curve at half-maximal effect; % of control where 0% means no effect; nearly all actives have a fitted effect of over 55% in size
#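 First, 250 cells per well were seeded. Next, compound or vehicle (23 nL) was pinned in, plates sat 48 hr at 37 C. Finally Hoechst was added for 40 min before fluorescence scanning.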
# S-ASM inh: human S-ASM enzyme inhibition; P17405; placental ASM, HMU-PC fluorogenic substrate, 60 min; Potency, µM (titrated, usually from 57.5 µM), for the others: at the top dose activity change, negative = inhibition, most hits filed as inhibitors; hit rate 0.006% among 340,000; AID 504937; also: potency is read from the fitted curve at half-maximal effect
# Target sequence (P17405 47-631 limits assumed): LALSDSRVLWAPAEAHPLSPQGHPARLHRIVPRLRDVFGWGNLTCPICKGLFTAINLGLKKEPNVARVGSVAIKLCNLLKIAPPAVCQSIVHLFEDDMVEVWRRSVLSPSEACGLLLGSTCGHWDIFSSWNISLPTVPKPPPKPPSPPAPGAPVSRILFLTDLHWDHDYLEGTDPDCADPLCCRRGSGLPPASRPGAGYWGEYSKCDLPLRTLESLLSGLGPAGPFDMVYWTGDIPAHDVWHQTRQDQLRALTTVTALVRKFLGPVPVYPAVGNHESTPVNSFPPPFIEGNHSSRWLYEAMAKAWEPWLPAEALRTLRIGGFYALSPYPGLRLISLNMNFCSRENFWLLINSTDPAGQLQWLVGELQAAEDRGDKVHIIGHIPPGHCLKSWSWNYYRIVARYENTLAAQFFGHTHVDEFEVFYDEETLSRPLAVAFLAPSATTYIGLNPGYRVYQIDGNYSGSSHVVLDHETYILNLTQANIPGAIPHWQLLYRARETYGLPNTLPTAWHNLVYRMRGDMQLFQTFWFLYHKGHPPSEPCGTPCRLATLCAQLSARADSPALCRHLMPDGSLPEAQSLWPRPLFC
#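 HMU-PC0 cleavage (9 uM final) by human placental ASM, 60 min at 37 °C following 10 min compound exposure at RT; stopped at pH 10, fluorescence Ex 386/Em 447 nm.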
# KB-3-1 tox: KB-3-1 parental cell cytotoxicity | Potency, µM (highest dose often 46.1 µM), usual class: cytotoxic | hit rate 1.4% among 400,000 | KB-3-1 viability, CellTiter-Glo ATP luminescence, 72 h | AID 1347075; also: potency is read from the fitted curve at half-maximal effect; % is scaled to controls: 0 for no effect and ±100 for the full control effect; nearly all actives have a fitted effect of over 60% in size
#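 Parental KB-3-1 adenocarcinoma cells in phenol-red-free DMEM with 10% FBS were pin-treated with compounds at several concentrations, incubated 72 h at 37 °C, and viability read by CellTiter-Glo luminescence; concentration-effect curves were fitted after normalization.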
# Starred values were filed as active, the others as inactive; i = inactive; ? = inconclusive; / = no result shown; [ ] = another dose, or the depositor's remark. Unless noted, calls follow the shape of the dose curve; as a rule, active = well fitted curve in the direction sought with a large enough effect; inconclusive = small, poorly fitted or top-dose-only effect, or another doubt; inactive = no such curve, though single readings can be large; an effect the other way counts as inactive or inconclusive.
SMILES,Giardia killer,MCF10A rerep,KB-V1 cytotox,SW480 rerep,S-ASM inh,KB-3-1 tox
O=c1c2ccccc2oc2ccc(NCCCN3CCOCC3)cc12,5.6,-14.1%,?,1.8%,-5.5%,i
N#CC1=C(N)Oc2cc(N)ccc2C1c1ccccc1F (configuration not stated),0.9,18.4µM*,7.31µM*,18.4µM*,51.4%,?
O=C1c2ccccc2C(=O)c2c1oc(C(F)(F)F)c2C(=O)c1ccccc1,4.3,4.61µM*,7.31µM*,4.11µM*,-11.7%,4.61µM*
COc1ccc(-n2c(C)cc(/C=C3/SC(=S)N(C)C3=O)c2C)cc1,22.8,-8.3%,i,-85.6%,14.7%,i
CC1(C)S[C@@H]2[C@H](NC(=O)[C@@H](N)c3ccccc3)C(=O)N2[C@H]1C(=O)O[C@H]1OC(=O)c2ccccc21,/,-2.5%[20.6 µM],/,-9.5%[20.6 µM],/,/
Cc1cc(O)c(NC(=S)NC(=O)c2ccc(-c3ccc(Cl)cc3)o2)cc1C,2.2,16.4µM*,i,11.6%,-19.4%,i
COc1ccccc1N1CCN(S(=O)(=O)c2ccc(-n3cnnn3)cc2)CC1,42.1,-7.0%,i,-6.8%,1.8%,i
COc1cc(NC(=O)c2cccc(C)c2)ccc1NC(=O)c1cc2ccccc2o1,6.5,2.59µM*,i,15.2%,27.8%,i
CCCc1nc2ccccc2c(=O)n1NC(=O)c1c(O)c2ccccc2n(C)c1=O,-0.3,15.2%,5.8µM*,8.3%,-3.2%,14.6µM*
Nc1ccc(C(=O)NN2C(=O)[C@H](Cl)C2c2ccc(Cl)cc2)cc1 (some centres not stated),8.9,16.4µM*,?,9.2µM*,-10.9%,?
COc1ccc(OC)c(S(=O)(=O)N2CCN(c3ccccn3)CC2)c1,-9.9,?,i,?,2.3%,i
Cc1cc(NC(=O)Cc2csc(-c3ccccc3)n2)ccc1Br,12.3,4.4%,18.4µM*,-117.0%,-12.4%,?
CC(NC(=O)COC(=O)c1cn(-c2ccccc2)nc1-c1cccs1)c1ccccc1 (configuration not stated),-10.4,?,20.6µM*,6.4%,-3.4%,i
COc1ccc(S(=O)(=O)N2CCCc3ccccc32)cc1OC,-5.3,9.8%,i,?,2.0%,?
FC(F)(F)c1cccc(/C=N/NC(=S)NC2CCCCC2)c1,11.6,?,i,-6.2%,4.8%,i
CCOC(=O)/C(C#N)=C/c1cc2cc(C)c(C)cc2nc1Cl,-0.2,-10.6%,i,-3.7%,18.9%,i
CN(C)S(=O)(=O)c1ccc(C(=O)Oc2cc(=O)[nH]c3ccccc23)cc1,-3.1,6.51µM*,i,4.2%,0.0%,i
CCOc1ccc2oc(C(=O)O)c(C)c2c1,15.9,-1.4%,i,4.1%,3.1%,i
C[n+]1ccccc1/C=N\O,/,-2.1%[20.6 µM],/,-3.4%[20.6 µM],/,/
O=C1CC(c2cccc([N+](=O)[O-])c2)c2c(ccc3ccccc23)N1 (configuration not stated),-6.4,?,5.8µM*,?,-7.8%,?
CCCCCNC(=O)C(C#N)c1nc2ccccc2nc1N1CCCC1 (configuration not stated),-5.1,10.3µM*,i,?,149.7%,i
Cc1ccc(/C=C/c2nc3sc(C(=O)O)c(C)c3c(=O)[nH]2)cc1[N+](=O)[O-],-28.7,6.3%,i,3.5%,-1.8%,i
CC(C)[C@H](NC(=O)C1CCCC1)c1nc2ccccc2[nH]1,-17.2,9.2µM*,i,?,-1.2%,i
COCC(C)n1c(COc2ccccc2F)nnc1SCC(=O)Nc1oc(C)c2c(C)n[nH]c(=O)c12 (configuration not stated),-15.9,2.3%,i,-2.4%,7.0%,i
Cc1ccc2c(c1)-c1c(cnn1CC(=O)N1CCN(c3ccccc3F)CC1)CO2,/,/,i,/,/,i
CCOC(=O)c1[nH]c2ccc(F)cc2c1NC(=O)CN1CCN(C/C=C/c2ccccc2)CC1,16.3,14.6µM*,?,?,-2.6%,i
Cc1ccc(S(=O)(=O)Nc2ccc(C(=O)N3CCCC3)cc2)cc1,-13.0,-32.9%,?,-6.9%,1.7%,i
CC1CC(C)CN(S(=O)(=O)c2ccc(C(=O)N3CCOCC3)cc2)C1 (configuration not stated),16.4,0.7%,/,-7.9%,-0.3%,/
